In PubChem BioAssay:
Activity calls are given as the source filed them.

Columns and labels:
[1] = system: Human papillomavirus type 1a protein E7 (residues 44-93); assay: small molecules binding HPV E7 44-93 – biochemical, small-molecule microarray, residues 44-93, 635 nm fluorescence, primary screen (AID 1108); settings: fluorescence 635 nm, higher = more signal;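 further: E7 fragment applied at 1 µg/mL in TBST for 1 h at 4 C; score combines spot fluorescence with its signal to noise ratio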
[2] = hepatitis C replication reporter changes, two-sided – Huh7 cells, luciferase reporter, HCV replication inhibitor project, primary screen (AID 1109); settings: Huh7 HCV replicon luciferase reporter, 48 h; higher = more signal;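 further: huh7 hepatoma cells harbouring a luciferase neomycin HCV replicon reporter; luciferase luminescence as measure of HCV replicon replication; test concentration not given here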
[3] = molecular target: Left-right determination factor 2 (Homo sapiens) (UniProt O00292); assay: small molecules binding LEFTY2 protein – biochemical, small-molecule microarray, 635 nm fluorescence scan, primary screen (AID 1110); settings: higher = more signal
[4] = molecular target: Calmodulin-1 (Homo sapiens) (UniProt P0DP23); assay: small molecules binding calmodulin-1 with EGTA – biochemical, small-molecule microarray, Cy5-labelled CALM1, profiling panel (AID 1111); settings: Cy5-CALM1 binding fluorescence, higher = more signal;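 further: labelled calmodulin applied in Tris saline Tween buffer holding calcium plus EGTA and DTT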
[5] = molecular target: Calmodulin-1 (Homo sapiens) (UniProt P0DP23); assay: small molecules binding Ca-loaded calmodulin-1 – biochemical, small-molecule microarray, Cy5-labelled CALM1, plus calcium, artefact control for SMM control-protein annotation, profiling panel (AID 1112); settings: Cy5-CALM1 binding fluorescence, higher = more signal;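 further: score merges spot fluorescence with signal to noise from triplicate slides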
[6] = probe aWnt5a binding to arrayed compounds – biochemical, biotinylated probe, 635/667 nm fluorescence, primary screen (AID 1113); settings: small-molecule microarray, higher = more signal;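 further: score merges 667 nm fluorescence intensity with signal-to-noise per printed feature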
[7] = probe aShh binding to arrayed compounds – biochemical, biotinylated probe, 635/667 nm fluorescence, primary screen (AID 1114); settings: small-molecule microarray, higher = more signal;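 further: probe is biotin-labelled aShh protein from a stem cell growth factor screen; measures binding of labelled protein to compounds printed on the slide; score merges feature fluorescence at 667 nm with signal-to-noise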
[8] = probe aNog binding to arrayed compounds – biochemical, biotinylated probe, 635/667 nm fluorescence, primary screen (AID 1115); settings: small-molecule microarray, higher = more signal;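 further: probe is biotinylated aNog protein used at 0.15 µg/mL for 1 h at 4 C; z-score combines 667 nm fluorescence of each spot with its signal to noise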
[9] = molecular target: Torsin-1A-interacting protein 1 (Homo sapiens) (UniProt Q5JTV8); assay: compound microarray binding of lysate hLAP1 – cell lysate, small-molecule microarray, COS7 lysate, 635/667 nm fluorescence, primary screen (AID 1116); settings: 635 nm fluorescence, higher = more signal
[10] = molecular target: Alpha-bungarotoxin (Bungarus multicinctus) (UniProt P60615); assay: compounds binding labelled alpha-BTX control protein – biochemical, small-molecule microarray, Alexa647 label, 635/667 nm fluorescence, artefact control for SMM control protein annotation, profiling panel (AID 1117); settings: alpha-BTX-A647 binding fluorescence, higher = more signal
[11] = molecular target: Albumin (Bos taurus) (UniProt P02769); assay: compounds binding labelled BSA control protein – biochemical, small-molecule microarray, Alexa647 label, 635/667 nm fluorescence, artefact control for SMM control protein annotation, profiling panel (AID 1118); settings: BSA-A647 binding, fluorescence 635 nm, higher = more signal;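 further: score merges 667 nm emission intensity and signal-to-noise per printed compound spot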
[12] = probe aXIP binding to arrayed compounds – biochemical, NeuroSMM set, 635/667 nm fluorescence, primary screen (AID 1119); settings: small-molecule microarray, higher = more signal, called active from +8 up or from −8 down;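 further: probe is the protein aXip251-270 applied at 1 µg/mL to compound-printed slides; binding of probe to printed compounds measured as 667 nm fluorescence plus signal to noise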
[13] = probe aNOTCH3 binding on compound microarray – biochemical, small-molecule microarray, 635/667 nm fluorescence, primary screen (AID 1120); settings: higher = more signal;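 further: probe is a biotin-tagged antibody raised against NOTCH3 rather than NOTCH3 protein; score merges spot fluorescence near 667 nm with spot signal to noise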
[14] = probe aNOTCH2 binding on compound microarray – biochemical, small-molecule microarray, 635/667 nm fluorescence, primary screen (AID 1121); settings: higher = more signal;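 further: score merges feature fluorescence read at 667 nm with its signal to noise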
[15] = molecular target: Carbonic anhydrase 2 (Homo sapiens) (UniProt P00918); assay: compounds binding carbonic anhydrase 2 – biochemical, small-molecule microarray, Alexa647-labelled CAII, profiling panel (AID 1122); settings: CAII-A647 binding fluorescence, higher = more signal
[16] = COS7 lysate on small-molecule microarray, probe aHis, 635 nm (AID 1123); settings: COS7 cell lysate, fluorescence, higher = more signal;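 further: z-score combines 667nm fluorescence intensity with signal-to-noise per printed compound spot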
[17] = probe aLAP1 signal on lysate-treated microarray – cell lysate, small-molecule microarray, COS7 lysate, primary screen (AID 1124); settings: probe aLAP1, fluorescence, higher = more signal;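 further: lysate comes from COS7 cells expressing LAP1 and is applied at 0.3 µg/mL; score merges spot fluorescence near 667 nm with signal-to-noise over triplicate slides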
[18] = system: Sam68 (KHDRBS1); assay: compounds binding KHDRBS1 protein – biochemical, small-molecule microarray, 635 nm fluorescence, primary screen (AID 1125); settings: higher = more signal;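 further: score merges 667 nm channel intensity with signal to noise over triplicate slides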
[19] = system: Chordin-like protein 2 (CHRDL2); assay: compounds binding chordin-like 2 – biochemical, small-molecule microarray, 635 nm fluorescence, primary screen (AID 1126); settings: fluorescence 635 nm, higher = more signal;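 further: printed compound slides probed with Chrdl2 protein at 4 µg/mL for 1 h at 4 C; score merges 667 nm emission intensity with signal to noise over three replicate slides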
[20] = molecular target: Concanavalin-A (Canavalia ensiformis) (UniProt P02866); assay: compounds binding concanavalin A lectin – biochemical, small-molecule microarray, Alexa647 label, 635 nm, artefact control for SMM control protein annotation, primary screen (AID 1127); settings: ConA-A647 binding fluorescence, higher = more signal;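 further: z combines 667 nm emission intensity with signal-to-noise across three replicate slides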
Sequence of Concanavalin-A (Canavalia ensiformis) (P02866 whole entry, looked up): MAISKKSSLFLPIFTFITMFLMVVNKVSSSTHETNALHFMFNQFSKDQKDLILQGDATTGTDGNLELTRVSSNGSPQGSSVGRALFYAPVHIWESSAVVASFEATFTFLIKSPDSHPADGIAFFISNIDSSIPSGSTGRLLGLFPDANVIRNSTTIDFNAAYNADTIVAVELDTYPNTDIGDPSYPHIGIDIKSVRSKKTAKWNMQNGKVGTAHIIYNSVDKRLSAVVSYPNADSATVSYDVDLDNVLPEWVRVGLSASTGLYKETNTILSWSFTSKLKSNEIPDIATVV

Sequence of Albumin (Bos taurus) (P02769 whole entry, looked up): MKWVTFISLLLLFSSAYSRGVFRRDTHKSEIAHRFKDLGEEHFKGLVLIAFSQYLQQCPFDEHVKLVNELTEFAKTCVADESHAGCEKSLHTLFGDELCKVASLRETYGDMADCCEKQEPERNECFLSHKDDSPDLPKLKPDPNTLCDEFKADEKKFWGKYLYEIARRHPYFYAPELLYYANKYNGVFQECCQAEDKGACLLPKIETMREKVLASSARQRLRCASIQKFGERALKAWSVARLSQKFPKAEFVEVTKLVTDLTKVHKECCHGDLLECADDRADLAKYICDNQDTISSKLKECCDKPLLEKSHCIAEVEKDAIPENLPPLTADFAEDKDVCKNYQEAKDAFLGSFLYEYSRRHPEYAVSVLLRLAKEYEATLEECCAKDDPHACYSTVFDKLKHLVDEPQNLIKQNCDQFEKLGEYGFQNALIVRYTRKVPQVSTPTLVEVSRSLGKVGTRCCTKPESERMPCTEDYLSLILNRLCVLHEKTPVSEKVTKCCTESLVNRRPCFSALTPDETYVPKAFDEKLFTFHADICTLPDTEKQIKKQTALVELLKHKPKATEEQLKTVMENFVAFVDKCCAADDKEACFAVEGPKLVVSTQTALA
Sequence of Left-right determination factor 2 (Homo sapiens) (O00292 whole entry, looked up): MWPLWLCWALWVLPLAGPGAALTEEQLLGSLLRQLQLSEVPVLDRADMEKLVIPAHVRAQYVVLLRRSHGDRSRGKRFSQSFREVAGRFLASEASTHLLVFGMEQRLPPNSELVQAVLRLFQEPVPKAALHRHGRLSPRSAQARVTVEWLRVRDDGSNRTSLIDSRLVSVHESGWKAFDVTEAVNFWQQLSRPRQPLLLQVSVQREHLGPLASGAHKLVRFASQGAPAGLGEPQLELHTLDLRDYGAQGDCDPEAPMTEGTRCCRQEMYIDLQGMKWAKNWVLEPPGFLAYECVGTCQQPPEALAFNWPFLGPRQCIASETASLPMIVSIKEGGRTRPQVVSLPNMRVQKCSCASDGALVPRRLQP
Sequence of Torsin-1A-interacting protein 1 (Homo sapiens) (Q5JTV8 whole entry, looked up): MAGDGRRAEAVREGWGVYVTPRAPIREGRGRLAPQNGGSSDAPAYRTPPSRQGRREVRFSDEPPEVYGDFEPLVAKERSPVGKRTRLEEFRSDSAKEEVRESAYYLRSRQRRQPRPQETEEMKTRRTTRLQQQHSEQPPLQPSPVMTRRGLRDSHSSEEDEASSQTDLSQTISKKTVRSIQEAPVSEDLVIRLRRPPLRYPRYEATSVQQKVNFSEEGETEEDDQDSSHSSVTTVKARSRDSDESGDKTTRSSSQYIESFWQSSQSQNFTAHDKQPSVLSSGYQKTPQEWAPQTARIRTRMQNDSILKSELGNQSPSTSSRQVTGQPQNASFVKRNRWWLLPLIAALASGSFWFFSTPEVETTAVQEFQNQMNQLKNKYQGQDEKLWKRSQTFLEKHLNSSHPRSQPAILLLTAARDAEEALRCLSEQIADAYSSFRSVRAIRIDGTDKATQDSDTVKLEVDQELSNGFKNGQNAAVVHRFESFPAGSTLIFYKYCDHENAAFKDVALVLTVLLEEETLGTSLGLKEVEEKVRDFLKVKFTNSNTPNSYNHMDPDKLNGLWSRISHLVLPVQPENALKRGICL
Sequence of Alpha-bungarotoxin (Bungarus multicinctus) (P60615 whole entry, looked up): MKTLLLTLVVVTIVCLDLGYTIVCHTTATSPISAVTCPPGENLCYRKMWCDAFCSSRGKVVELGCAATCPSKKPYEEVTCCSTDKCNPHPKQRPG

SMILES | composite z-score [1] | z-score [2] | composite z-score [3] | composite z-score [4] | composite z-score [5] | composite z-score [6] | composite z-score [7] | composite z-score [8] | composite z-score [9] | composite z-score [10] | composite z-score [11] | composite Z-score [12] | composite z-score [13] | composite z-score [14] | composite z-score [15] | composite z-score [16] | composite z-score [17] | composite z-score [18] | composite z-score [19] | composite z-score [20]
C=C(CCCC)/C(=C/C[C@H](OC(C)=O)c1ccc(CO)o1)c1cnc2ccccc2c1 | 1.39 | -1.54 | 0.487 | 0.229 | -0.693 | -0.0478 | 0.292 | -0.28 | -0.092 | 1.73 | 0.475 | -1.16 (inactive) | 0.0282 | -0.14 | 0.73 | 0.612 | -0.193 | 1.05 | 0.968 | 0.931
O=C1OCCC=C[C@H]2OC34C=CCN(Cc5ccccc5)C(=O)[C@H]3N(CCCCCCO)C(=O)[C@@H]4C12 (stereo not given in full) | 1.04 | -0.422 | -1.06 | -0.214 | 0.232 | -0.343 | -0.233 | -0.402 | 0.366 | -0.63 | -0.0045 | 0.0421 (inactive) | -0.241 | -0.171 | 0.898 | 1.2 | 0.0054 | 0.409 | -1.02 | -0.745
[N-]=[N+]=NCc1ccccc1C[C@]1(C(=O)NCC(O)CO)N=C(c2ccc(OCCCO)cc2)O[C@H]1c1ccccc1N=[N+]=[N-] (stereo not given in full) | 1.38 | -1.47 | -1.22 | 1.03 | 1.04 | 0.0633 | 0.14 | 1.18 | 1.4 | 1.75 | 0.675 | 0.529 (inactive) | 0.254 | -0.0059 | 0.652 | 1.57 | 0.0131 | 0.283 | -0.44 | 0.565
O=C1OCCC=C[C@H]2OC34C=CCN(Cc5ccccc5)C(=O)[C@H]3N(CCCO)C(=O)[C@@H]4C12 (stereo not given in full) | -0.786 | -0.0946 | -0.424 | -0.438 | 0.0072 | -0.164 | -0.206 | -0.0602 | 0.0647 | -0.473 | 0.117 | -0.241 (inactive) | -0.275 | -0.164 | 0.897 | 0.0967 | -0.322 | -1.22 | -0.229 | -0.731
C=C(COC)/C(=C/C[C@H](OC(=O)c1ccncc1)c1cccc(OCCO)c1)c1cc(C(=O)OC)ccc1OC | -1.16 | -1.67 | 0.229 | -0.0871 | -0.46 | -0.156 | -0.0769 | -0.104 | 0.516 | 1.29 | 0.374 | 0.415 (inactive) | -0.0006 | -0.146 | 0.697 | 0.75 | 0.343 | 0.908 | -0.386 | -0.163
CCCCCN1CC=CC23O[C@@H]4/C=C\CCCOC(=O)C4[C@H]2C(=O)N(CCCCCCO)[C@@H]3C1=O (stereo not given in full) | -0.0348 | -0.857 | -0.545 | -0.758 | -0.0227 | -0.154 | -0.0035 | -0.237 | 1.09 | -0.752 | -0.0739 | -0.328 (inactive) | -0.262 | -0.153 | 0.858 | 2.05 | 1.14 | -0.542 | -1.01 | -0.74
